Shown are actives, neighbours in structure and some others; about 4.5% of the full set was active somewhere.
hgDAF-12 ag: H. glycines DAF-12 receptor agonists, primary screen, cell-based, luminescence, HEK293, GAL4 fusion, UAS-luciferase. Nuclear hormone receptor DAF-12 (Heterodera glycines), GAL4 fusion. HEK293 GAL4-hgDAF12 UAS-luciferase reporter, agonist luminescence; normalized to butyrate control. activation, % at 6.8 µM. 370,000 compounds, 1.8% hits. AID 687014, 2013;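 active = activation above a cutoff set at the mean of all screened compounds plus 3 SD, cut at about 10% in these data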;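 note: 0% = DMSO wells and 100% = sodium butyrate wells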
hcDAF-12 act: H. contortus DAF-12 nuclear receptor activators, primary screen, cell-based, luminescence, HEK293, lit1-tk-luc reporter; 370,000 compounds, 1.4% hits; AID 652067, 2013; HEK293 hcDAF-12 lit1-tk-luc reporter; 0% DMSO, 100% Δ7-dafachronic acid; activation, % at 6.8 µM;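 active = activation above the mean of all tested compounds plus 3 SD, cut at about 5.5% in these data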;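 note: 100% = response to 3 µM Δ7-dafachronic acid high control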
GAA850 FXN act: FXN promoter activators, primary screen, cell-based, luciferase luminescence, HEK293 lucGAA850. HEK293 lucGAA850 FXN promoter luciferase reporter, 24 h; percent of 10 µM SAHA response. activation, % at 6 µM. 360,000 compounds, 0.56% hits. AID 540364, 2011;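 active = activation above the average of all compounds screened plus 3 SD, cutoff fixed separately per campaign, cut at about 7.5% in these data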;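 note: 0% = DMSO wells and 100% = 10 µM SAHA wells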
ssDAF-12 act: S. stercoralis DAF-12 nuclear receptor activators, primary screen, cell-based, luminescence, HEK293, GRIP1 co-expression, lit1-tk-luc | Nuclear hormone receptor DAF-12 (Strongyloides stercoralis) | HEK293 ssDAF-12/GRIP1 lit1-tk-luc reporter; % of 3 µM dafachronic acid response | activation, % at 6.8 µM | 370,000 compounds, 1% hits | AID 652126, 2013;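 active = activation above the mean over all tested compounds plus 3 SD, cut at about 0.9% in these data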;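 note: 0% = DMSO-only wells and 100% = 3 µM delta7-dafachronic acid wells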
DAX1 inh-1: DAX1 (NR0B1) inhibitors, primary screen, cell-based, HEK293, Gal4-DAX1, luciferase luminescence | Nuclear receptor subfamily 0 group B member 1 (Homo sapiens), P51843 | HEK293 Gal4-DAX1 luciferase reporter | inhibition, % at 6.75 µM | 340,000 compounds, 0.99% hits;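 active = inhibition above the mean over all tested compounds plus 3 SD, cut at about 4.2% in these data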;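 note: 0% = DAX1-transfected cells with DMSO and 100% = empty-vector control cells with DMSO; inhibition shows as a rise in luminescence from relieved DAX1 repression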
Target sequence (P51843 207-470 limits assumed): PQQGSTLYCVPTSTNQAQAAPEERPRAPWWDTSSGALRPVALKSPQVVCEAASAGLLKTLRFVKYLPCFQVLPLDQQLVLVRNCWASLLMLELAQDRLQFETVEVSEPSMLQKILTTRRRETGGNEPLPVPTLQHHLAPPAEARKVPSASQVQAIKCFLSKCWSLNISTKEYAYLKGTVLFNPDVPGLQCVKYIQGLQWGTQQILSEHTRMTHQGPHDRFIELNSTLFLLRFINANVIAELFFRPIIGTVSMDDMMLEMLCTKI
DAX1 inh-2: DAX1 (NR0B1) inhibitors on StAR promoter, primary screen, cell-based, luminescence, SF-1 (NR5A1), full-length DAX-1; 370,000 compounds, 1.1% hits; inhibition, % at 6.8 µM; HEK293T StAR-luciferase reporter, SF-1/DAX-1 repression relief;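 active = inhibition above the mean over all tested compounds plus 3 SD, cut at about 3.6% in these data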;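 note: 0% = DAX-1 cells with DMSO and 100% = cells lacking DAX-1 with DMSO; higher inhibition means more luminescence from relief of DAX-1 repression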
DAX1 conf: DAX1 (NR0B1) inhibitors relieving SF-1 repression, confirmation, cell-based, luminescence, HEK293T, full-length DAX-1, SF-1 activated StAR promoter; shares compounds with DAX1 inh-2; HEK293T StAR-promoter luciferase reporter, SF-1/DAX-1 repression; inhibition, % at 6.8 µM; 2,400 compounds, 87% hits; AID 652134, 2013;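 active = inhibition above the average of every tested compound plus 3 SD, cut at about 3.8% in these data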;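 note: 0% = DAX-1 cells with DMSO and 100% = no DAX-1 control cells with DMSO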
Target sequence (P51843 whole entry, looked up): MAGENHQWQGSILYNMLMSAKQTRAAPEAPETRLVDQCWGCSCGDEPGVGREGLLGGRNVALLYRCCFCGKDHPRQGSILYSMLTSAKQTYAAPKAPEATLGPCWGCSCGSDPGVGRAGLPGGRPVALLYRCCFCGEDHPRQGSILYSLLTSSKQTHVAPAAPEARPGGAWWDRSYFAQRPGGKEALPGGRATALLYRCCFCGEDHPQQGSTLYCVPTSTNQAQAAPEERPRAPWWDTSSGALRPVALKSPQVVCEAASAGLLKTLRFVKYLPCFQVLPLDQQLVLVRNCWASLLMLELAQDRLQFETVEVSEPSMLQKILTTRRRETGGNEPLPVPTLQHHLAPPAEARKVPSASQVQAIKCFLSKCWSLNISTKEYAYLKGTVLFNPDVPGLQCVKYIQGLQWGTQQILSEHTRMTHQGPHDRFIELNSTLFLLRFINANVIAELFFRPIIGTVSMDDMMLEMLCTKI
SF1 mutant ctr: StAR reporter signal changes without DAX1, counter-screen for DAX1 inhibitor project, cell-based, luminescence, AF-2 mutant SF-1, transactivation; shares compounds with DAX1 inh-2; HEK293 StAR-luciferase, SF-1 AF2 mutant; inhibition, % at 6.8 µM; 2,400 compounds, 78% hits; AID 652136, 2013;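 active = inhibition above the mean of all tested compounds plus 3 SD, cut at about 3% in these data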;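 note: 0% = DAX-1 transfected cells with DMSO and 100% = cells without DAX-1 with DMSO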
* marks the source's active call; other numbers are inactive results; nt = no result shown.

SMILES	hgDAF-12 ag	hcDAF-12 act	GAA850 FXN act	ssDAF-12 act	DAX1 inh-1	DAX1 inh-2	DAX1 conf	SF1 mutant ctr
COc1ccc2cc(CCNC(=O)c3ccco3)c(=O)[nH]c2c1	11.4*	5.0	2.2	-0.3	1.2	6.0*	9.4*	5.8*
Cn1cc(CCOCc2ccccc2)c2ccccc21	5.7	2.9	nt	0.0	nt	1.6	nt	nt
CCc1ccc(CNC(=O)Cc2ccc(NC(=O)C3=C(C)OCCS3)cc2)cc1	8.6	5.4	5.8	0.4	0.3	15.5*	20.7*	-3.6
Cc1cnc(NC(=O)CCCNC(=O)c2ccc(Cl)cc2)s1	5.3	3.6	5.7	0.0	1.6	5.5*	3.4	3.2*
Cc1cccc(-c2cccc3c4c([nH]c23)[C@@H]2C[C@H](N(C)C(=S)Nc3ccc(C#N)cc3)[C@H]([C@H](C)O)CN2CC4)c1	0.1	1.4	nt	-1.4	nt	-0.1	nt	nt
O=C(Cc1ccccc1)Nc1nc2ccccc2[nH]1	5.2	-0.7	4.4	-1.3	-1.5	1.4	nt	nt
Cc1c(C(=O)OCC(C)C)[nH]c2c1C(=O)CC(c1ccco1)C2 (stereo unspecified)	-4.5	-2.4	-3.3	-0.9	-1.6	6.3*	9.0*	-7.8
O=C(C[n+]1ccc2ccccc2c1)c1ccc2ccc3ccccc3c2c1	1.8	0.6	nt	-0.8	nt	5.3*	-3.1	-1.2
C[C@@]12C(=O)N(c3cccc(Cl)c3)C(=O)N1[C@H](c1ccc(Cl)cc1)[C@@H]1C(=O)N(C3CCCCC3)C(=O)[C@@H]12	-2.1	0.5	7.3	-0.7	-0.7	-0.2	nt	nt
Cn1ccnc1SCC(=O)Nc1ccc(SC(F)F)cc1	5.0	1.7	1.2	0.1	0.9	6.2*	8.4*	5.3*
Clc1ccc2nc(CSc3nnc4ccccn34)cn2c1	9.1	5.6*	3.9	0.3	3.0	5.1*	13.7*	8.8*
CCOC(=O)c1c(CSC(=N)N)n(C)c2cc(Br)c(OC(C)=O)cc12	-1.3	-1.9	6.3	-0.7	3.7	-0.3	nt	nt
COc1ccc2c(c1)CNC2CS(=O)(=O)NCc1ccc(F)cc1 (stereo unspecified)	2.0	1.8	nt	0.4	nt	-0.9	nt	nt
COc1ccc(-c2cc(=O)c3c(C)cc(O)cc3o2)cc1	12.1*	6.5*	6.5	1.8*	1.9	5.6*	13.3*	4.6*
O=C(CSc1ccccn1)Nc1ccc(NC(=O)CSc2ccccn2)cc1	-0.5	1.6	4.7	-1.3	0.0	-0.6	nt	nt
COc1ccc(/C=C2\CC3(OC(=O)c4ccccc4)CCCN2C3)cc1 (stereo unspecified)	-1.4	-2.8	nt	-1.5	nt	-1.1	nt	nt
CCN(CC)C(=O)CC[C@H]1CC[C@]2(CCCN(Cc3ccc(OC)cc3)C2)O1	1.0	1.0	nt	-1.1	nt	0.8	nt	nt
COc1ccc(C2=NN(S(C)(=O)=O)C(c3cccs3)C2)cc1 (stereo unspecified)	4.8	1.1	4.4	0.1	0.6	2.7	nt	nt
Cc1ccc(C)c(OCc2cc(C(=O)N3C[C@@H](C)O[C@@H](C)C3)no2)c1	8.8	0.6	7.0	-0.8	2.1	4.6*	4.8*	4.2*
Cc1ccc(NC(=O)c2c(C)noc2C)cc1	-1.9	-0.2	4.5	-0.9	0.7	0.2	nt	nt
COc1cc(SC)ccc1C(=O)Nc1ccc(OCC(=O)N2CCOCC2)cc1	8.2	1.9	5.3	0.5	-0.1	1.0	nt	nt
COc1ccccc1Oc1ncnc2c1cnn2-c1ccccc1	11.6*	2.1	3.2	-1.1	0.5	4.7*	2.5	3.6*
CCc1ccc(CCNC(=O)OC2CC3CC2[C@H]2CCCCN2C3)cc1 (stereo partly specified)	0.2	1.2	nt	-0.3	nt	1.9	nt	nt
CCCCCn1nnnc1C1(C)CSCC(=O)N1Cc1ccco1 (stereo unspecified)	-4.1	-2.3	nt	-1.2	nt	-1.3	nt	nt
COc1ccc(C(CNC(=O)c2cccc(S(=O)(=O)Nc3ccccc3OC)c2)N2CCCCC2)cc1 (stereo unspecified)	2.0	0.1	-2.7	-1.4	1.7	6.9*	5.9*	4.2*
SMILES	hgDAF-12 ag	hcDAF-12 act	GAA850 FXN act	ssDAF-12 act	DAX1 inh-1	DAX1 inh-2	DAX1 conf	SF1 mutant ctr
COc1cc2ccccc2cc1C(=O)Nc1ccc(C)cn1	11.0*	5.7*	2.5	0.2	1.2	5.5*	13.1*	6.8*
CC(=O)Nc1ccc(-c2ccnc3c2CC(C(=O)NCc2ccco2)O3)cc1 (stereo unspecified)	-1.5	4.5	-2.1	0.5	nt	4.7*	11.5*	-6.1
COc1ccc2oc(C(=O)Nc3ccc(C)cn3)c(C)c2c1	10.8*	3.8	0.8	0.1	3.0	5.0*	10.0*	6.6*
CCCCN1CN2Cc3ccccc3C2CS1(=O)=O (stereo unspecified)	2.3	3.9	nt	-0.5	nt	-0.1	nt	nt
COc1cccc(NC(=O)c2sc3nc4n(c(=O)c3c2C)CCC4)c1	5.7	3.0	4.0	-0.6	0.1	4.7*	5.0*	5.9*
CSc1cccc(NC(=O)c2sc3nc4n(c(=O)c3c2C)CCC4)c1	2.6	0.2	4.5	-1.1	0.9	5.1*	1.4	2.3
CCN(CC)c1ccc(NC(=O)CSc2nnc(SCc3ccc(Cl)cc3)s2)cc1	0.6	2.3	nt	-1.3	nt	-0.7	nt	nt
Cn1ccnc1SCC(=O)Nc1ccc2ccccc2c1	9.1	5.0	2.4	1.2*	0.3	5.7*	10.3*	6.3*
CCCCc1ccc(NC(=O)c2cnccn2)cc1	11.6*	3.6	-1.3	0.4	-1.2	8.9*	11.1*	7.5*
O=C(NC1CCCCN(Cc2ccc(Cl)cc2)C1=O)c1ccc2ccccc2c1 (stereo unspecified)	5.1	-3.4	nt	-0.8	nt	1.3	nt	nt
Cc1cccnc1NC(=O)CNC(=O)c1sc2ccccc2c1Cl	1.1	0.8	1.2	-0.4	-0.2	-0.5	nt	nt
COCC(=O)Nc1cc(C(=O)NCCc2ccccc2)ccc1Cl	7.8	5.8*	2.2	-0.7	1.3	5.7*	9.3*	3.3*
COCCn1c(C)cc(C(=O)COC(=O)c2ccc(Cl)c(S(N)(=O)=O)c2)c1C	3.0	2.3	-6.2	-0.7	0.7	5.5*	8.7*	0.7
